According to the supplement of paper PMC9262897, “Low-cost anti-mycobacterial drug discovery using engineered E. coli” (Nature Communications, 2022):
Where a name gives a salt, the structure may show the parent alone. ± gives the standard deviation of the averaged measurements.

System: E. coli TESEC Mtb DapB
Test: growth (OD600 after 10 h); higher = more growth (less inhibition)
Conditions: arabinose induction (level): High; compound 0.1 mM; raw OD600 reference: median of DMSO wells […], cell-free background 0.041
Procedure: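 TESEC E. coli strains in which the native enzyme is deleted and replaced by arabinose-inducible Mtb Asd, DapB, CysH or TrpD, each grown in its selective medium. Strains were screened against the Prestwick library at 0.1 mM and 1% DMSO in 384-well format at low and high arabinose induction. Growth is read as OD600 after 10 h in triplicate.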

Structure (SMILES) | growth
OC(c1ccccc1)(c1ccccc1)C1CCNCC1 [Azacyclonol] | 0.185 ± 0.013
COc1ccc(Cc2nccc3cc(OC)c(OC)cc23)cc1OC [Papaverine hydrochloride] | 0.148 ± 0.0024
CCCC(C)C1(CC)C(=O)NC(=O)NC1=O (stereo not given) [Pentobarbital] | 0.2 ± 0.01
COc1cc([C@@H]2c3cc4c(cc3[C@H](O)[C@H]3COC(=O)[C@H]23)OCO4)cc(OC)c1OC [Podophyllotoxin] | 0.212 ± 0.012
CC(Cc1ccc(O)cc1)NCC(O)c1cc(O)cc(O)c1 (stereo not given) [Fenoterol hydrobromide] | 0.201 ± 0.017
O=C(O)CCCc1ccc(N(CCCl)CCCl)cc1 [Chlorambucil] | 0.209 ± 0.023
C[C@]12CC[C@@H](O)C[C@H]1CC[C@@H]1[C@@H]2CC[C@]2(C)C(=O)CC[C@@H]12 [3-alpha-Hydroxy-5-beta-androstan-17-one] | 0.122 ± 0.0084
CC(C)N(CCC(C(N)=O)(c1ccccc1)c1ccccn1)C(C)C (stereo not given) [Disopyramide] | 0.175 ± 0.0095
CC(NC(C)(C)C)C(=O)c1cccc(Cl)c1 (stereo not given) [Bupropion hydrochloride] | 0.202 ± 0.0039
Clc1ccc(C(OCCN2CCCCC2)c2ccccc2)cc1 (stereo not given) [Cloperastine hydrochloride] | 0.146 ± 0.012
CC(=O)NC1CCSC1=O (racemic) [N-Acetyl-DL-homocysteine Thiolactone] | 0.226 ± 0.0088
C(#CCN1CCCC1)CN1CCCC1 [Tremorine dihydrochloride] | 0.2 ± 0.015
C[C@H](N)[C@H](O)c1ccc(O)c(O)c1 [Levonordefrin] | 0.167 ± 0.003
CCCN1C[C@H](CSC)C[C@@H]2c3cccc4[nH]cc(c34)C[C@H]21 [Pergolide mesylate] | 0.2 ± 0.027
CCC1(c2cccc(O)c2)CCCCN(C)C1 (stereo not given) [Meptazinol hydrochloride] | 0.215 ± 0.026
C[N+]1(C)[C@@H]2CC[C@H]1C[C@@H](OC(=O)C(CO)c1ccccc1)C2 (stereo not given in full) [Methylatropine nitrate] | 0.199 ± 0.028
C[C@]12CCC(=O)C(O)=C1CC[C@@H]1[C@@H]2CC[C@]2(C)C(=O)CC[C@@H]12 [Formestane] | 0.156 ± 0.01
COc1cc2c(c(OC)c1OC)-c1ccc(OC)c(=O)cc1[C@@H](NC(C)=O)CC2 [Colchicine] | 0.204 ± 0.018
c1ccc2c(c1)OCC(C1=NCCN1)O2 (stereo not given) [Idazoxan hydrochloride] | 0.183 ± 0.017
NC(=O)CN1CCCC1=O [Piracetam] | 0.202 ± 0.0067

Same assay, conditions: arabinose induction (level): Low; compound 0.1 mM; raw OD600 reference: median of DMSO wells 0.227, cell-free background 0.041

Structure (SMILES) | growth
OC(c1ccccc1)(c1ccccc1)C1CCNCC1 [Azacyclonol] | 0.213 ± 0.036
COc1ccc(Cc2nccc3cc(OC)c(OC)cc23)cc1OC [Papaverine hydrochloride] | 0.161 ± 0.0073
CCCC(C)C1(CC)C(=O)NC(=O)NC1=O (stereo not given) [Pentobarbital] | 0.265 ± 0.014
COc1cc([C@@H]2c3cc4c(cc3[C@H](O)[C@H]3COC(=O)[C@H]23)OCO4)cc(OC)c1OC [Podophyllotoxin] | 0.261 ± 0.027
CC(Cc1ccc(O)cc1)NCC(O)c1cc(O)cc(O)c1 (stereo not given) [Fenoterol hydrobromide] | 0.235 ± 0.05
O=C(O)CCCc1ccc(N(CCCl)CCCl)cc1 [Chlorambucil] | 0.259 ± 0.023
C[C@]12CC[C@@H](O)C[C@H]1CC[C@@H]1[C@@H]2CC[C@]2(C)C(=O)CC[C@@H]12 [3-alpha-Hydroxy-5-beta-androstan-17-one] | 0.135 ± 0.013
CC(C)N(CCC(C(N)=O)(c1ccccc1)c1ccccn1)C(C)C (stereo not given) [Disopyramide] | 0.195 ± 0.02
CC(NC(C)(C)C)C(=O)c1cccc(Cl)c1 (stereo not given) [Bupropion hydrochloride] | 0.261 ± 0.086
Clc1ccc(C(OCCN2CCCCC2)c2ccccc2)cc1 (stereo not given) [Cloperastine hydrochloride] | 0.163 ± 0.0059
CC(=O)NC1CCSC1=O (racemic) [N-Acetyl-DL-homocysteine Thiolactone] | 0.242 ± 0.019
C(#CCN1CCCC1)CN1CCCC1 [Tremorine dihydrochloride] | 0.234 ± 0.059
C[C@H](N)[C@H](O)c1ccc(O)c(O)c1 [Levonordefrin] | 0.176 ± 0.043
CCCN1C[C@H](CSC)C[C@@H]2c3cccc4[nH]cc(c34)C[C@H]21 [Pergolide mesylate] | 0.234 ± 0.049
CCC1(c2cccc(O)c2)CCCCN(C)C1 (stereo not given) [Meptazinol hydrochloride] | 0.217 ± 0.024
C[N+]1(C)[C@@H]2CC[C@H]1C[C@@H](OC(=O)C(CO)c1ccccc1)C2 (stereo not given in full) [Methylatropine nitrate] | 0.229 ± 0.0072
C[C@]12CCC(=O)C(O)=C1CC[C@@H]1[C@@H]2CC[C@]2(C)C(=O)CC[C@@H]12 [Formestane] | 0.159 ± 0.0083
COc1cc2c(c(OC)c1OC)-c1ccc(OC)c(=O)cc1[C@@H](NC(C)=O)CC2 [Colchicine] | 0.228 ± 0.035
c1ccc2c(c1)OCC(C1=NCCN1)O2 (stereo not given) [Idazoxan hydrochloride] | 0.228 ± 0.021
NC(=O)CN1CCCC1=O [Piracetam] | 0.208 ± 0.028
